Data published in PubChem BioAssay AID1159569 (Broad Institute, 2015).
Results with a measured potency or affinity are listed apart. Results filed as inconclusive are left out. Activity calls are given as the source filed them. How the calls were made is not given here.

Assay: toxicity to human HepG2 hepatoma cells – cell-based, plate reader, dry powder samples, cytotoxicity control, dose response (AID 1159569)

Structure (SMILES)	outcome
COc1ccc(S(=O)(=O)Nc2ccc3c(c2)CC(=O)N([C@@H](C)CO)C[C@H](C)[C@H](CN(C)S(=O)(=O)c2ccc(C)cc2)O3)cc1	inactive
COc1ccc2c3c(n(C)c2c1)[C@@H](CO)N(C(=O)c1ccc(F)cc1)CC31CCN(C(=O)Nc2ccc(F)cc2)CC1	inactive
C[C@@H]1CN([C@@H](C)CO)C(=O)c2cccc(NC(=O)Nc3ccccc3)c2O[C@@H]1CN(C)C(=O)Nc1ccc(F)cc1	inactive
COc1ccc(NC(=O)N(C)C[C@H]2Oc3c(NC(=O)Nc4ccccc4)cccc3C(=O)N([C@@H](C)CO)C[C@H]2C)cc1	inactive
O=C(Nc1ccccc1F)N1CCCCN2[C@@H](CO)[C@H](c3ccc(C#Cc4cccnc4)cc3)[C@@H]2C1	inactive
Cc1ccc(S(=O)(=O)N(C)C[C@H]2OCc3ccccc3-c3c(n(C)c4ccccc34)C(=O)N([C@H](C)CO)C[C@@H]2C)cc1	inactive
C[C@H](CO)N1C[C@H](C)[C@H](CN(C)S(=O)(=O)c2ccc(C#N)cc2)OCc2ccccc2-c2c(n(C)c3ccccc23)C1=O	inactive
C[C@H](CO)N1C[C@H](C)[C@H](CN(C)CC2CC2)Oc2ccc(NC(=O)Nc3ccccc3)cc2CC1=O	inactive
C[C@@H]1CN([C@H](C)CO)S(=O)(=O)c2ccc(C#Cc3ccccc3F)cc2O[C@H]1CN(C)C(=O)c1ccc2c(c1)OCO2	inactive
CO[C@@H]1CN(C)C(=O)c2ccc(NC(=O)Nc3ccccc3F)cc2OC[C@@H](C)N(CCC(F)(F)F)C[C@H]1C	inactive
COc1ccc2c3c(n(C)c2c1)[C@@H](CO)N(C(=O)C1CCCC1)CC31CN(C(=O)Nc2cccc(F)c2)C1	inactive
O=C(c1ccncc1)N1CC(=O)N2[C@H](C1)[C@@H](c1ccc(-c3cccnc3)cc1)[C@@H]2CO	inactive
COc1ccc(-c2ccccc2[C@H]2[C@@H](C#N)N(C(=O)C3CCCC3)[C@@H]2CO)cc1	inactive
COc1ccc(C#Cc2ccc3c(c2)[C@H]2[C@H](CCN2C(=O)C2CCCC2)[C@@H](CO)N3)cc1	inactive
C/C=C/c1ccc2c(c1)[C@H]1[C@H](CCN1C(=O)c1ccc(F)cc1)[C@H](CO)N2	inactive
CCCC#Cc1ccc([C@H]2[C@@H](CO)N(C(=O)C3CCCCC3)[C@H]2C#N)cc1	inactive
C/C=C/c1ccc([C@H]2[C@@H](C#N)N(C(=O)NC3CCCC3)[C@@H]2CO)cc1	inactive
C/C=C/c1ccc2c(c1)[C@H]1[C@H](CCN1S(=O)(=O)c1ccccc1C)[C@@H](CO)N2	inactive
COc1ccc(S(=O)(=O)Nc2cccc3c2O[C@H](CN(C)Cc2ccc(-c4ccccc4)cc2)[C@@H](C)CN([C@H](C)CO)C3=O)cc1	inactive
CC(C)(C)S(=O)N1Cc2cc(C(=O)NCc3ccc4c(c3)OCO4)nc(-c3cccc(-c4cc5ccccc5o4)c3)c2[C@H]1CCO (stereo not given in full)	inactive
CCCc1cn(CC[C@@H]2CC[C@H](NS(=O)(=O)c3ccc(-c4ccccc4)cc3)[C@H](CO)O2)nn1	inactive
C[C@@H]1CN([C@@H](C)CO)C(=O)c2cccc(NC(=O)c3cnccn3)c2O[C@@H]1CN(C)Cc1ccc(-c2ccccc2)cc1	inactive
OC[C@H]1[C@@H](c2ccc(-c3cccnc3)cc2)[C@@H]2CN(CC3CC3)CCCCN12	inactive
C[C@@H]1CN([C@H](C)CO)C(=O)c2cc(C#CCc3ccccc3)cnc2O[C@H]1CN(C)C(=O)C1CCC1	inactive
COc1ccc2c3c(n(C)c2c1)[C@@H](CO)N(C(=O)C1CCC1)CC31CN(C(=O)Nc2cccc(F)c2)C1	inactive
COc1ccccc1S(=O)(=O)N(C)C[C@H]1Oc2cc(/C=C/c3ccccc3)ccc2S(=O)(=O)N([C@H](C)CO)C[C@@H]1C	inactive
COc1ccc(C#Cc2cnc3c(c2)C(=O)N([C@H](C)CO)C[C@H](C)[C@H](CN(C)S(=O)(=O)c2cccc(F)c2)O3)cc1OC	inactive
CCCNC(=O)Nc1ccc2c(c1)OC[C@@H](C)N(Cc1ccccc1)C[C@@H](C)[C@H](OC)CN(C)C2=O	inactive
O=C(c1ccccc1F)N1CC(=O)N2[C@H](CO)[C@H](c3ccc(-c4cccnc4)cc3)[C@H]2C1	inactive
COc1ccc2c3c([nH]c2c1)[C@H](CO)N(C(=O)C1CCCCC1)CC31CCN(Cc2nccs2)CC1	inactive
